Data taken from article PMC4552634, “A New Set of Chemical Starting Points with Plasmodium falciparum Transmission-Blocking Potential for Antimalarial Drug Discovery” (PLoS ONE, 2015).
The whole screen tested about 13,000 compounds, of which about 3,200 (25%) showed an effect of 50% or more. Some of the results follow.

Each molecule was assayed on P. falciparum stage V gametocytes. Settings: 48 h, 5 µM; inhibitor.
Design: BacTiter-Glo ATP luminescence viability of purified stage V gametocytes in 384-well plates, per cent inhibition versus DMSO

First: COCCN1CCC(CNCC(C)(C)c2nc(-c3ccc(Cl)c(O)c3)c(-c3ccncc3)[nH]2)CC1 [TCMDC-140898]
Second: COc1ccc2nccc(N3CCC(CCNCc4ccc5c(n4)NC(=O)CS5)CC3)c2c1.Cl [TCMDC-141905]
The “% Inhibition” value of the first is lower: -79.12% for the first, -14.76% for the second.

Compared with `O=C(Nc1cccc(CN2CCCN(Cc3ccc(O)cc3)CC2)c1)c1ccc(Br)cc1` [TCMDC-141883], `Cc1cccc(CN2CCCN(Cc3ccc(C(=O)Nc4ccc(Cl)cc4)cc3)CC2)c1` [TCMDC-136407] is higher in “% Inhibition” value: 15.8% for the first, 32.89% for the second.

Compared with `Cc1nc(NC2=NCN(CCCN3CCOCC3)CN2)nc2c(C)cccc12` [TCMDC-125086], `COc1ccc(/C=C/C(=O)NCCCCCN2CCC(c3c[nH]c4ccccc34)CC2)cc1O` [TCMDC-139754] is lower in “% Inhibition” value: 47.98% for the first, -52.52% for the second.

Compared with `Cn1ccnc1CNC(=O)c1ccc(-c2cccc(-c3nc4cc(F)ccc4[nH]3)c2)cc1` [TCMDC-132354], `Cc1nnsc1C(=O)Nc1ccc(-c2cccc(-c3nc4ccc(F)cc4[nH]3)c2)cc1` [TCMDC-137080] is lower in “% Inhibition” value: -5.334% for the first, -15.9% for the second.

First: Cc1cc(OCCN2CCCCC2)ccc1NC(=O)c1cccc2c(=O)n(Cc3ccc(Cl)cc3)cnc12 [TCMDC-136727]
Second: O=c1c2sc(-c3ccc(Cl)cc3)cc2ncn1Cc1ccc(OCCN2CCCC2)c2ccccc12 [TCMDC-135387]
The “% Inhibition” value of the first is higher: 103.4% for the first, 24.51% for the second.

Going from `COc1ccc2nccc([C@@H](O)CN3CCC(NC(=O)Cc4cc5ccccc5s4)CC3)c2c1` [TCMDC-141033] to `COc1cccc(C(=O)N2CCN(Cc3cccc(NC(=O)c4cccs4)c3)CC2)c1` [TCMDC-136327], the “% Inhibition” value falls from -11.21% to -13.29%.

Going from `O=C(Nc1ccc(-c2cccc(-c3nc4ccc(F)cc4[nH]3)c2)cc1)Nc1ccsc1` [TCMDC-133218] to `NC(=O)c1cccc(C(=O)Nc2cccc(-c3cccc(-c4nc5ccc(F)cc5[nH]4)c3)c2)c1` [TCMDC-132198], the “% Inhibition” value falls from -7.279% to -10.48%.

Compared with `Cc1noc(C)c1-c1ccc2c(Nc3ccccc3C(C)(C)C)c(C(=O)NCc3ccc(C(F)(F)F)cc3)cnc2c1.Cl` [TCMDC-136348], `Cc1noc(C)c1-c1ccc2c(Nc3ccccc3C(C)(C)C)c(C(=O)NCc3ccccc3)cnc2c1.Cl` [TCMDC-136366] is higher in “% Inhibition” value: -20.49% for the first, -19.07% for the second.

First: Cc1noc(C)c1-c1ccc2c(Nc3nccc4ccccc34)c(C(N)=O)cnc2c1 [TCMDC-136456]
Second: Cc1noc(C)c1-c1ccc2c(Nc3ccc(Cl)cc3)c(C(N)=O)cnc2c1.Cl [TCMDC-136010]
The “% Inhibition” value of the first is higher: 97% for the first, 9.933% for the second.

First: Cc1noc(C)c1-c1ccc2c(Nc3ccccc3C(C)(C)C)c(C(=O)NCc3cccc4ccccc34)cnc2c1.Cl [TCMDC-136375]
Second: Cc1noc(C)c1-c1ccc2c(Nc3ccccc3C(C)(C)C)c(C(=O)NCc3ccc4c(c3)OCO4)cnc2c1.Cl [TCMDC-136353]
The “% Inhibition” value of the first is lower: -44.64% for the first, 56.26% for the second.

Compared with `Cc1noc(C)c1-c1ccc2c(Nc3ccccc3N3CCOCC3)c(C(=O)NCc3ccccc3)cnc2c1.Cl` [TCMDC-136667], `Cc1noc(C)c1-c1ccc2c(Nc3cccc4c3-c3ccccc3C4=O)c(C(=O)NCc3ccccc3I)cnc2c1` [TCMDC-136308] is higher in “% Inhibition” value: -0.5011% for the first, 93.19% for the second.

Compared with `CC(=O)c1ccc(Nc2c(C(N)=O)cnc3cc(-c4c(C)noc4C)ccc23)cc1` [TCMDC-136058], `Cc1cccc2[nH]c(-c3cccc(-c4ccc(NC(=O)c5cccc(C(N)=O)c5)cc4)c3)nc12` [TCMDC-132201] is higher in “% Inhibition” value: -8.163% for the first, 3.68% for the second.

Going from `Cc1cccc2[nH]c(-c3cccc(-c4cccc(NC(=O)Nc5ccc(Cl)c(Cl)c5)c4)c3)nc12` [TCMDC-133277] to `Cc1nnsc1C(=O)Nc1cccc(-c2cccc(-c3nc4c(C)cccc4[nH]3)c2)c1` [TCMDC-137086], the “% Inhibition” value rises from -37.89% to -18.91%.

Compared with `COc1nc(N)ncc1C(=O)NC1CN2CCC1CC2` (stereo not shown) [TCMDC-131574], `CN1CCN(c2ccc(-c3cccc(NC(=O)c4ccc5ccccc5c4)c3)nn2)CC1` [TCMDC-125349] is higher in “% Inhibition” value: 17.61% for the first, 17.67% for the second.

Compared with `CN1CCN(c2ccc(-c3cccc(NC(=O)c4cccc([N+](=O)[O-])c4)c3)nn2)CC1` [TCMDC-125452], `Cc1ccc(C(=O)Nc2cccc(-c3ccc(N4CCN(C)CC4)nn3)c2)cc1[N+](=O)[O-]` [TCMDC-124931] is higher in “% Inhibition” value: -8.078% for the first, 60.61% for the second.

Going from `Cc1[nH]c(C)c(-c2ccc(-c3ccccc3F)nc2)c(=O)c1Cl` [TCMDC-135927] to `Cc1[nH]c(C)c(-c2ccc(-c3ccccc3F)nc2)c(=O)c1Br` [TCMDC-135926], the “% Inhibition” value falls from 68.96% to 66.81%.

First: O=C(/C=C/c1ccc(-c2ccccc2)cc1)NCCCCCN1CCC(c2c[nH]c3ccccc23)CC1 [TCMDC-139210]
Second: Cc1ccc(/C=C/C(=O)NCCCCCN2CCC(c3c[nH]c4ccccc34)CC2)cc1 [TCMDC-139236]
The “% Inhibition” value of the first is higher: 111.8% for the first, 53.65% for the second.

Going from `O=C(/C=C/c1ccc(F)c(Br)c1)NCCCCCN1CCC(c2c[nH]c3ccccc23)CC1` [TCMDC-139235] to `O=C(/C=C/c1ccc(Br)cc1)NCCCCCN1CCC(c2c[nH]c3ccccc23)CC1` [TCMDC-139199], the “% Inhibition” value rises from -23.07% to 51.21%.

First: O=C(/C=C/c1ccc(I)cc1)NCCCCCN1CCC(c2c[nH]c3ccccc23)CC1 [TCMDC-139198]
Second: CC(C)(C)c1ccc(/C=C/C(=O)NCCCCCN2CCC(c3c[nH]c4ccccc34)CC2)cc1 [TCMDC-139247]
The “% Inhibition” value of the first is higher: 49.23% for the first, 18.04% for the second.

Going from `O=C(/C=C/C=C/c1ccccc1)NCCCCCN1CCC(c2c[nH]c3ccccc23)CC1` [TCMDC-139216] to `CN1CC=C(c2c[nH]c3ccc(Sc4ccccc4)cc23)CC1` [TCMDC-138969], the “% Inhibition” value falls from 106.6% to 5.413%.

Compared with `Cc1ccc(Nc2nc(C)cc(NCc3ccc(-n4ccnc4)cc3)n2)cc1` [TCMDC-133454], `Cc1nnsc1C(=O)Nc1ccc(-c2cccc(-c3nc4c(C)cccc4[nH]3)c2)cc1` [TCMDC-137087] is higher in “% Inhibition” value: 13.72% for the first, 78.56% for the second.

First: c1ccc(C2CCC(N3CCC(N4CCCC4)CC3)CC2)cc1 (stereo not shown) [TCMDC-124349]
Second: CCN1CCN(Cc2ccc3nc(-c4cc(C)n(Cc5cc(Cl)ccc5OCc5ccccc5)n4)[nH]c3c2)CC1 [TCMDC-136884]
The “% Inhibition” value of the first is lower: 3.112% for the first, 23.91% for the second.

Going from `Cn1c(=N)n(CC(=O)OCc2ccc(OCc3ccccc3)cc2)c2ccccc21` [TCMDC-138698] to `Cn1c(=N)n(CC(=O)N2CCc3ccc(Cl)cc3C2Cc2ccc(Cl)c(Cl)c2)c2ccccc21` (stereo not shown) [TCMDC-138699], the “% Inhibition” value rises from 4.888% to 109.1%.

Going from `CC(C)C[C@H]1c2[nH]c3ccc(Cl)cc3c2CCN1C(=O)CCc1ccccc1` [TCMDC-135179] to `C[C@@H](NC(=O)c1nn(-c2ccc(Cl)cc2)c(=O)c2ccccc12)C(C)(C)C` [TCMDC-124772], the “% Inhibition” value falls from 1.219% to -4.584%.

First: CCC1CN(S(=O)(=O)c2ccc3c(c2)NC(=O)CC(=O)N3)c2cc(Cl)ccc2O1 (stereo not shown) [TCMDC-125278]
Second: CCn1c(-c2cc(C)on2)nc2cnc(Oc3ccc(C(=O)N4CC(=O)N(C)C4C(C)(C)C)cc3)cc21 (stereo not shown) [TCMDC-134940]
The “% Inhibition” value of the first is higher: 25.65% for the first, 2.551% for the second.

First: CCc1cn(C)c2c(N3CCCC3=O)cc(C(=O)N[C@@H](Cc3ccccc3)[C@H](O)CNC(C)(C)c3cccc(OC)c3)cc12 [TCMDC-135196]
Second: CCc1cn(C)c2c(N3CCCC3=O)cc(C(=O)N[C@@H](Cc3ccccc3)[C@H](O)CNC(C)(C)c3cccc(C(F)(F)F)c3)cc12 [TCMDC-135197]
The “% Inhibition” value of the first is higher: 90.21% for the first, 87.86% for the second.

Compared with `CCc1c[nH]c2c(N3CCCC3=O)cc(C(=O)N[C@@H](Cc3ccccc3)[C@H](O)CNC(C)(C)c3cccc(C(F)(F)F)c3)cc12` [TCMDC-134402], `CCc1c[nH]c2c(N3CCCC3=O)cc(C(=O)N[C@@H](Cc3ccccc3)[C@H](O)CNC(C)(C)c3cccc(OC)c3)cc12` [TCMDC-134404] is higher in “% Inhibition” value: 2.989% for the first, 44.35% for the second.

Compared with `CCc1cn(C)c2c(N3CCCC3=O)cc(C(=O)N[C@@H](Cc3ccccc3)[C@H](O)CNCc3cccc(OC)c3)cc12` [TCMDC-135195], `CCn1ncc2c(N3CCCC3=O)cc(C(=O)N[C@@H](Cc3ccccc3)[C@H](O)CNC(C)(C)c3cccc(C(F)(F)F)c3)cc21` [TCMDC-135064] is higher in “% Inhibition” value: 21.06% for the first, 21.85% for the second.

First: Cc1cccc(C(=O)Nc2ccnc(N(C)CCCN(C)Cc3cccc(O)c3)c2)c1 [TCMDC-134953]
Second: Cc1nnsc1C(=O)Nc1cccc(-c2cccc(-c3nc4ccc(F)cc4[nH]3)c2)c1 [TCMDC-137081]
The “% Inhibition” value of the first is lower: -14.35% for the first, 77.92% for the second.

First: Cc1nnsc1C(=O)Nc1cccc(-c2cccc(-c3nc4ccc(C(F)(F)F)cc4[nH]3)c2)c1 [TCMDC-137084]
Second: Cc1nnsc1C(=O)Nc1ccc(-c2cccc(-c3nc4ccc(C(F)(F)F)cc4[nH]3)c2)cc1 [TCMDC-137085]
The “% Inhibition” value of the first is lower: -5.727% for the first, 34.28% for the second.

Going from `Cc1nnsc1C(=O)Nc1cccc(-c2csc(-c3nc4ccccc4[nH]3)c2)c1` [TCMDC-132394] to `Cc1nnsc1C(=O)Nc1cccc(-c2cccc(-c3nc4ccccc4[nH]3)c2)c1` [TCMDC-137078], the “% Inhibition” value rises from 19.6% to 82.4%.

Compared with `Cc1nnsc1C(=O)Nc1cccc(-c2ccc(-c3nc4ccccc4[nH]3)cc2)c1` [TCMDC-137083], `Cc1nnsc1C(=O)Nc1cccc(-c2ccc(-c3nc4ccc(C(F)(F)F)cc4[nH]3)cc2)c1` [TCMDC-137088] is higher in “% Inhibition” value: 11.59% for the first, 70.24% for the second.
